The values that follow come from PubChem BioAssay (EPA / NIEHS).

Where “and” joins values, the source holds several entries; their conditions need not be identical. Equal entries are not always repeated. Results filed as inconclusive are left out. The source holds several records for some structures; these can differ, active in one and inactive in another. Calls of active or inactive are those of the source. The calls were made as follows, unless noted: active = hit-call score of the fitted dose curve at least 0.9, where 1 is the maximum; inconclusive = response in the unintended direction; inactive = score below 0.9.

As usually defined, the AC50 is the midpoint of the concentration-response curve, whichever way the signal moves.

Experiment [1] is described as follows: BSK_4H_Eotaxin3: BioMAP Diversity Plus: 4H Assay for Eotaxin 3 Biomarker Activity (AID 2283000; active = hit-call score of the fitted dose curve at least 0.9, where 1 is the maximum; inactive = score below 0.9;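 as to outcome: CCL26 protein level quantified by ELISA in parallel with SRB cytotoxicity check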). Particulars: primary human endothelial cells (HUVEC); actives raise or lower the signal. The method in brief:
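Endothelial primary cells (human umbilical vein) exposed to compound for 24 h. ELISA detection of Eotaxin-3.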

The target in experiment [2] is human Peroxisome Proliferator-activated Receptor alpha (PPARa), PPARA (gene 5465) (UniProt Q07869). Description: ATG_PPARa_TRANS: Attagene TRANS-FACTORIAL HepG2 Assay for human Peroxisome Proliferator-activated Receptor alpha (PPARa) (AID 2283001). In outline: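 Transfected HepG2 cells treated with test chemical for 24 h. RNA isolated, reverse-transcribed with oligo(dT), PCR-amplified, FAM-labelled and HpaI-digested. Fragments sized by capillary electrophoresis; gain-of-signal fit relative to DMSO.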

Read-out in experiment [3]: Intercellular Adhesion Molecule 1 (ICAM1), ICAM1 (gene 3383)
In words: BSK_3C_ICAM1: BioMAP Diversity Plus: 3C Assay for Intercellular Adhesion Molecule 1 (ICAM1) Biomarker Activity (AID 2283003; active = hit-call score of the fitted dose curve at least 0.9, where 1 is the maximum; inactive = score below 0.9). To be noted: primary human endothelial cells (HUVEC); actives raise or lower the signal. In outline:
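Using DMSO as baseline, bidirectional curve fitting was applied to ICAM-1 ELISA signals from HUVEC in the 3C system, measured 24 h after compound addition.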

Experiment [4] can be described thus: BSK_3C_Proliferation: Cell Proliferation Assessment in the BioMAP Diversity Plus: 3C Assay (AID 2283006; active = hit-call score of the fitted dose curve at least 0.9, where 1 is the maximum; inactive = score below 0.9;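 as to AC50: potency may reflect either rise or fall in cell number versus DMSO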). Particulars: primary human endothelial cells (HUVEC). In outline: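 Measured here: sulforhodamine B (0.1%) staining of TCA-fixed sub-confluent umbilical vein endothelial cultures 48 h post-dosing, absorbance 560 nm. DMSO served as negative control and baseline; both signal gain and loss were modelled.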

For experiment [5], the target named is Peroxisome proliferator-activated receptor gamma (Homo sapiens) (UniProt P37231). Description: ATG_PPARg_TRANS: Attagene TRANS-FACTORIAL HepG2 Assay for human Peroxisome Proliferator-activated Receptor-gamma (PPARg) (AID 2283007). In outline: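 A TRANS-format multiplexed reporter assay measures activity of an exogenous chimeric NR-Gal4 protein in HepG2 cells. After 24 h of chemical exposure, reporter transcripts are amplified, fluorescently labelled and sized by capillary electrophoresis, with gain of signal scored against DMSO.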

Experiment [6] concerns the target Nuclear receptor subfamily 1 group I member 2 (Homo sapiens) (UniProt O75469). Description: ATG_PXR_TRANS: Attagene TRANS-FACTORIAL HepG2 Assay for human Pregnane X Receptor (PXR) (AID 2283008). The method in brief:
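Transactivation by exogenous PXR–GAL4 fusion measured as reporter transcript induction after 24 h compound treatment of transfected human HepG2 cells. Read-out via RT-PCR and capillary electrophoresis of labelled fragments, fitted upward relative to DMSO.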

For experiment [7], the target named is human RAR-related Orphan Receptor gamma (RORg), RORC (gene 6097) (UniProt P51449). In words: ATG_RORg_TRANS: Attagene TRANS-FACTORIAL HepG2 Assay for human RAR-related Orphan Receptor gamma (RORg) (AID 2283011). The method in brief: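 Activity is scored as increase in GAL4-UAS reporter mRNA over DMSO, detected by fluorescent RT-PCR and capillary electrophoresis in HepG2 cells transiently expressing a RORg-Gal4 chimera, 24 h after dosing.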

Read-out in experiment [8]: Interleukin-1 alpha (IL1a), IL1A (gene 3552)
In words: BSK_BE3C_IL1a: BioMAP Diversity Plus: BE3C Assay for Interleukin-1 alpha (IL1a) Biomarker Activity (AID 2283016; active = hit-call score of the fitted dose curve at least 0.9, where 1 is the maximum; inactive = score below 0.9). Particulars: primary human bronchial epithelial cells; actives raise or lower the signal. The method in brief: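 Measured in human lung primary bronchial epithelial cells: IL-1a by ELISA at 24 h after dosing, with bidirectional fitting against DMSO.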

Read-out in experiment [9]: Monocyte Chemoattractant Protein-1 (MCP1), CCL2 (gene 6347)
In words: BSK_4H_MCP1: BioMAP Diversity Plus: 4H Assay for Monocyte Chemoattractant Protein-1 (MCP1) Biomarker Activity (AID 2283018; active = hit-call score of the fitted dose curve at least 0.9, where 1 is the maximum; inactive = score below 0.9). Particulars: primary human endothelial cells (HUVEC); actives raise or lower the signal. The method in brief: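 Primary human umbilical vein endothelium is exposed to chemical for 24 h before MCP-1 is assayed by ELISA. Concentration-response fitted bidirectionally relative to DMSO.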

Read-out in experiment [10]: Interleukin-8 (IL8), CXCL8 (gene 3576)
In words: BSK_3C_IL8: BioMAP Diversity Plus: 3C Assay for Interleukin-8 (IL8) Biomarker Activity (AID 2283020; active = hit-call score of the fitted dose curve at least 0.9, where 1 is the maximum; inactive = score below 0.9). Particulars: primary human endothelial cells (HUVEC); actives raise or lower the signal. The method in brief:
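Using DMSO-treated wells as the baseline, bidirectional curve fitting was applied to ELISA-measured IL-8 from human umbilical vein endothelial cultures sampled 24 h after compound addition.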

Read-out in experiment [11]: Monokine induced gamma interferon (MIG), CXCL9 (gene 4283)
Description: BSK_3C_MIG: BioMAP Diversity Plus: 3C Assay for Monokine induced gamma interferon (MIG) Biomarker Activity (AID 2283021; active = hit-call score of the fitted dose curve at least 0.9, where 1 is the maximum; inactive = score below 0.9;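 as to AC50: MIG protein level measured by immunoassay in the treated endothelial cultures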). To be noted: primary human endothelial cells (HUVEC); actives raise or lower the signal. In outline: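 ELISA-measured MIG in dosed HUVEC 3C cultures at 24 h, analysed by bidirectional fitting with DMSO defining baseline activity.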

Experiment [12] addresses human Peroxisome Proliferator-activated Receptor delta (PPARd), PPARD (gene 5467) (UniProt Q03181). Description: ATG_PPARd_TRANS: Attagene TRANS-FACTORIAL HepG2 Assay for human Peroxisome Proliferator-activated Receptor delta (PPARd) (AID 2283002). In outline: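 Read-out is induced reporter mRNA, quantified by RT-PCR with fluorescent labelling and capillary electrophoresis after 24 h dosing. Cells are HepG2 transiently carrying multiple GAL4-UAS reporter units driven by exogenous NR-GAL4 chimeras; DMSO serves as baseline.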

In experiment [13] the target is Retinoic acid receptor RXR-alpha (Homo sapiens) (UniProt P19793). Description: ATG_RXRa_TRANS: Attagene TRANS-FACTORIAL HepG2 Assay for human Retinoid X Receptor alpha (RXRa) (AID 2283012). In outline: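 Chimeric NR-GAL4 trans-activation in HepG2, 24 h treatment; reporter transcripts quantified by fluorescence on capillary electrophoresis, analysed for upward change from DMSO.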

Experiment [14] addresses human Thyroid Receptor alpha (THRa1), THRA (gene 7067) (UniProt P10827). In words: ATG_THRa1_TRANS: Attagene TRANS-FACTORIAL HepG2 Assay for human Thyroid Receptor alpha (THRa1) (AID 2283014). In outline: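 First, HepG2 cells receive multiple GAL4-UAS reporter units and the chimeric receptor. They are then dosed for 24 h, after which RNA is reverse-transcribed, amplified, labelled, HpaI-cut and sized by capillary electrophoresis; gain relative to DMSO is scored.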

Experiment [15] has as its target Retinoic acid receptor alpha (Homo sapiens) (UniProt P10276). Description: ATG_RARa_TRANS: Attagene TRANS-FACTORIAL HepG2 Assay for human Retinoic Acid Receptor alpha (RARa) (AID 2283005). The method in brief: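 Reporter transcripts, measured by RT-PCR with fluorescent labeling and capillary electrophoresis after 24 h dosing, reflect activity of an exogenous human RARa–GAL4 fusion in transiently transfected HepG2. Fitted for increase relative to DMSO.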

Read-out in experiment [16]: Human Leukocyte Antigen - DR isotype (HLADR), HLA-DRA (gene 3122)
Description: BSK_3C_HLADR: BioMAP Diversity Plus: 3C Assay for Human Leukocyte Antigen - DR isotype (HLADR) Biomarker Activity (AID 2283019; active = hit-call score of the fitted dose curve at least 0.9, where 1 is the maximum; inactive = score below 0.9;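 also: ELISA of cell-surface HLA-DR on HUVEC 24 h after dosing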). Particulars: primary human endothelial cells (HUVEC); actives raise or lower the signal. The method in brief:
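Endothelial cells from human umbilical vein are treated with test chemical; after 24 h, HLA-DR levels are measured by ELISA. Data are fitted in both directions using DMSO as the baseline.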

For experiment [17], the target named is human Retinoic Acid Receptor beta (RARb), RARB (gene 5915) (UniProt P10826). Description: ATG_RARb_TRANS: Attagene TRANS-FACTORIAL HepG2 Assay for human Retinoic Acid Receptor beta (AID 2283004). In outline:
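HepG2, transient MRTU transfection, NR–Gal4 chimera, 24 h treatment; RT-PCR plus CE fluorescence detection of reporter mRNA; gain of signal vs DMSO.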

Experiment [18] addresses human Retinoid X Receptor beta (RXRb), RXRB (gene 6257) (UniProt P28702). In words: ATG_RXRb_TRANS: Attagene TRANS-FACTORIAL HepG2 Assay for human Retinoid X Receptor beta (RXRb) (AID 2283013). The method in brief:
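After a 24 h incubation with test chemical, transfected HepG2 cells carrying NR-Gal4 fusions and GAL4-UAS reporter transcription units yield RNA whose reporter cDNA is FAM-labelled, HpaI-cut and sized by capillary electrophoresis; increases over DMSO are scored.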

Read-out in experiment [19]: E-selectin (Homo sapiens) (UniProt P16581)
Description: BSK_3C_Eselectin: BioMAP Diversity Plus: 3C Assay for Eselectin Biomarker Activity (AID 2283015; active = hit-call score of the fitted dose curve at least 0.9, where 1 is the maximum; inactive = score below 0.9). Particulars: primary human endothelial cells (HUVEC); actives raise or lower the signal. In outline:
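Human vascular endothelium from umbilical vein is exposed to test chemicals for 24 h. E-selectin levels are read by ELISA and compared with DMSO controls.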

Read-out in experiment [20]: Monocyte Chemoattractant Protein-1 (MCP1), CCL2 (gene 6347)
In words: BSK_3C_MCP1: BioMAP Diversity Plus: 3C Assay for Monocyte Chemoattractant Protein-1 (MCP1) Biomarker Activity (AID 2283017; active = hit-call score of the fitted dose curve at least 0.9, where 1 is the maximum; inactive = score below 0.9). Particulars: primary human endothelial cells (HUVEC); actives raise or lower the signal. In outline: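 Endothelial cells from human umbilical vein are dosed with chemical, cultured 24 h, then assayed for MCP-1 by ELISA; both increases and decreases are modelled against DMSO controls.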

Sequence of Retinoic acid receptor alpha (Homo sapiens) (P10276 whole entry, looked up, the tested form may be a part): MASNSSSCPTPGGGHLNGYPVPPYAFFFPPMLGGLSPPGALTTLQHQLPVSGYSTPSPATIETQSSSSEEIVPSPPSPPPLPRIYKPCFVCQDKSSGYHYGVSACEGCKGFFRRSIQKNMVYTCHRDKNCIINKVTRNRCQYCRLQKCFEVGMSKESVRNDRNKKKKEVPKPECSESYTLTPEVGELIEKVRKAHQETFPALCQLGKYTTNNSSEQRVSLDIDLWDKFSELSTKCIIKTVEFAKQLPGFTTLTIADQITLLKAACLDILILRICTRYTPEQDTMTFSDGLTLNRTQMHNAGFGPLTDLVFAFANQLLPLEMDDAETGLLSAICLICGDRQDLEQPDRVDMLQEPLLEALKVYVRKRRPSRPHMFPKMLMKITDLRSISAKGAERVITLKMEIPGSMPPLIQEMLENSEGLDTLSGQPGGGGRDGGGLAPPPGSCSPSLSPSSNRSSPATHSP
Sequence of Nuclear receptor subfamily 1 group I member 2 (Homo sapiens) (O75469 whole entry, looked up, the tested form may be a part): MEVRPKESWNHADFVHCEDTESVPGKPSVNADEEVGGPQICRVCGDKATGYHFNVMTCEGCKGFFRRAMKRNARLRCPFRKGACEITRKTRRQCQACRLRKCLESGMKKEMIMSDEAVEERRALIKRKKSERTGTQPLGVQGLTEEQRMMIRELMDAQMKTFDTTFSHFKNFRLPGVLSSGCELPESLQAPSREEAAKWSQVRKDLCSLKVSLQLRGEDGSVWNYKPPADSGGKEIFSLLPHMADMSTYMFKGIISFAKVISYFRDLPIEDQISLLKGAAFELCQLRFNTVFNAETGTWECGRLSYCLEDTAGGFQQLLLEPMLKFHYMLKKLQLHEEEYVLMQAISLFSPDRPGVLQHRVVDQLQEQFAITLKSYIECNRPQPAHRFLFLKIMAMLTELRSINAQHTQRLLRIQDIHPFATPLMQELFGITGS
Sequence of human Retinoic Acid Receptor beta (RARb), RARB (gene 5915) (P10826 whole entry, looked up, the tested form may be a part): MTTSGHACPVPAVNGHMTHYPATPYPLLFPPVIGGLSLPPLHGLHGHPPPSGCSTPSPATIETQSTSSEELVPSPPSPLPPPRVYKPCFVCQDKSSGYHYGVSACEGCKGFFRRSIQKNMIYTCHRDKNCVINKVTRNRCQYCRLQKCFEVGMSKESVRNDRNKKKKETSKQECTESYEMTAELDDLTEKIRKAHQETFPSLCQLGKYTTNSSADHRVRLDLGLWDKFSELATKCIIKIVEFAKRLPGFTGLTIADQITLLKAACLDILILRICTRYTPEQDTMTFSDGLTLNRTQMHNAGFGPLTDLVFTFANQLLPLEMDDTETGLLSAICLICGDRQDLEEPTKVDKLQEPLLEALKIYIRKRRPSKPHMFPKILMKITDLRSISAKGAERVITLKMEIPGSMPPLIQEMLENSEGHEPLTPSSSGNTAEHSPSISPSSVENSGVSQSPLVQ
Sequence of human Thyroid Receptor alpha (THRa1), THRA (gene 7067) (P10827 whole entry, looked up, the tested form may be a part): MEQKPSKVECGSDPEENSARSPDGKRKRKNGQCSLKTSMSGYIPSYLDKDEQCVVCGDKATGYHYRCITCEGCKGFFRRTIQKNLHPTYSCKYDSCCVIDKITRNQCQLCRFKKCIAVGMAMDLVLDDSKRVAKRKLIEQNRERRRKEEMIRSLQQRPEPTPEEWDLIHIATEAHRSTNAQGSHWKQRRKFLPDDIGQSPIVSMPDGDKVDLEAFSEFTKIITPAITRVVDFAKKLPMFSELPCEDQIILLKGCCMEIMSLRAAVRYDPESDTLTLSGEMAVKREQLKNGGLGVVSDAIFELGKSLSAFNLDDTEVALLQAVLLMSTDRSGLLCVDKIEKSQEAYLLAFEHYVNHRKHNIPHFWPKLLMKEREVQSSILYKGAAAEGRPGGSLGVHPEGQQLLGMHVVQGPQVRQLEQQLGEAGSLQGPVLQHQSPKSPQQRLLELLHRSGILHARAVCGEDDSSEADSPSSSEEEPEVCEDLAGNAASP
Sequence of Peroxisome proliferator-activated receptor gamma (Homo sapiens) (P37231 whole entry, looked up, the tested form may be a part): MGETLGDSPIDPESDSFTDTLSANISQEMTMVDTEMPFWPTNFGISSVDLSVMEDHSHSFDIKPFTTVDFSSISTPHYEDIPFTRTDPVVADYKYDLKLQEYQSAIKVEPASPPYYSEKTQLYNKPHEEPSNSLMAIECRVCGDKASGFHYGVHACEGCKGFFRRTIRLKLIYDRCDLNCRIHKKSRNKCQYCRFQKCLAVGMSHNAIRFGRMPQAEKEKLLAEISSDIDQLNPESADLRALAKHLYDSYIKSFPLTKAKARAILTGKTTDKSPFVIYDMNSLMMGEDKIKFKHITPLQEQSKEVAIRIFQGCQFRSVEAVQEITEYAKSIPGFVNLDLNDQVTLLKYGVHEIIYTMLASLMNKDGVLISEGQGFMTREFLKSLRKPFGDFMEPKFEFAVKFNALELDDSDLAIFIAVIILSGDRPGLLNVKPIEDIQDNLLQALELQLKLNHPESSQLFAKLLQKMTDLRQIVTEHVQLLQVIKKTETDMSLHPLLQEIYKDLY
Sequence of human Retinoid X Receptor beta (RXRb), RXRB (gene 6257) (P28702 whole entry, looked up, the tested form may be a part): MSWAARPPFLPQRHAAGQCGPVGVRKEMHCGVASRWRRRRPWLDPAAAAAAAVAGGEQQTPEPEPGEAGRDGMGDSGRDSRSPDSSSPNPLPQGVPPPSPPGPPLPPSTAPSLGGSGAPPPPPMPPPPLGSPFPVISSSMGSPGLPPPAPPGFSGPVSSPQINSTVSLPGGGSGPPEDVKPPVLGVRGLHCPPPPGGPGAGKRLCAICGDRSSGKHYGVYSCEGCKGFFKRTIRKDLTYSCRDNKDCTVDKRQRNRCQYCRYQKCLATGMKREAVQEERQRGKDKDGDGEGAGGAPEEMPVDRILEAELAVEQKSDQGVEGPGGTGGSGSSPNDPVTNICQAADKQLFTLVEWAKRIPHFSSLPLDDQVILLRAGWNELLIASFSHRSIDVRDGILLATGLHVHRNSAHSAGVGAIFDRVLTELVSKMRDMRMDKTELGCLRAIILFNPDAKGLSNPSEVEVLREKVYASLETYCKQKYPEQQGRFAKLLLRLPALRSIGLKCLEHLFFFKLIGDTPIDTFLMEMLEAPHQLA
Sequence of Retinoic acid receptor RXR-alpha (Homo sapiens) (P19793 whole entry, looked up, the tested form may be a part): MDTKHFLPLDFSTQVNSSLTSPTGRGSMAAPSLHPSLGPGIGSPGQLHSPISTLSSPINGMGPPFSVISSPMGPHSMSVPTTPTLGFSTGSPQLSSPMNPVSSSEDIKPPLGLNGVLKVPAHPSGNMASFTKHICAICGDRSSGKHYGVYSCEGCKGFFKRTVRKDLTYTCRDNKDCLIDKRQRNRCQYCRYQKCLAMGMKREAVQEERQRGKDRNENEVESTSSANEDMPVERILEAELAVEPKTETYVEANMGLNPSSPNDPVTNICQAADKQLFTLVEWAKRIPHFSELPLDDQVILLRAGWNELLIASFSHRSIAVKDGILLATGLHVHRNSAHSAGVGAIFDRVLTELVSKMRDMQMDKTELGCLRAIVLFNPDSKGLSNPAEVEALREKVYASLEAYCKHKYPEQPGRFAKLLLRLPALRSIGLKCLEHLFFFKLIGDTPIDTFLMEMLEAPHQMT
Sequence of human Peroxisome Proliferator-activated Receptor delta (PPARd), PPARD (gene 5467) (Q03181 whole entry, looked up, the tested form may be a part): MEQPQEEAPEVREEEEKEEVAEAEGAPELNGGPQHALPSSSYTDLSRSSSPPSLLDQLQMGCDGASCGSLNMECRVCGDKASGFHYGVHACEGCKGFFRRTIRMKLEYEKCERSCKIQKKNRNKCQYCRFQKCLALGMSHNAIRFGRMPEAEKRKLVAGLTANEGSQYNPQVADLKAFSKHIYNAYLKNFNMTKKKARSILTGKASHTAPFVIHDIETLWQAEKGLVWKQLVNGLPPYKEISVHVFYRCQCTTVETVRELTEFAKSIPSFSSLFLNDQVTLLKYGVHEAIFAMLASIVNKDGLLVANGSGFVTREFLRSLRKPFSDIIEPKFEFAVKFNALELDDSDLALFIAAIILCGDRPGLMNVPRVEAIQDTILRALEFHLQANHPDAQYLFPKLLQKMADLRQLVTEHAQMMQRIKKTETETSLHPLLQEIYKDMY
Sequence of human Peroxisome Proliferator-activated Receptor alpha (PPARa), PPARA (gene 5465) (Q07869 whole entry, looked up, the tested form may be a part): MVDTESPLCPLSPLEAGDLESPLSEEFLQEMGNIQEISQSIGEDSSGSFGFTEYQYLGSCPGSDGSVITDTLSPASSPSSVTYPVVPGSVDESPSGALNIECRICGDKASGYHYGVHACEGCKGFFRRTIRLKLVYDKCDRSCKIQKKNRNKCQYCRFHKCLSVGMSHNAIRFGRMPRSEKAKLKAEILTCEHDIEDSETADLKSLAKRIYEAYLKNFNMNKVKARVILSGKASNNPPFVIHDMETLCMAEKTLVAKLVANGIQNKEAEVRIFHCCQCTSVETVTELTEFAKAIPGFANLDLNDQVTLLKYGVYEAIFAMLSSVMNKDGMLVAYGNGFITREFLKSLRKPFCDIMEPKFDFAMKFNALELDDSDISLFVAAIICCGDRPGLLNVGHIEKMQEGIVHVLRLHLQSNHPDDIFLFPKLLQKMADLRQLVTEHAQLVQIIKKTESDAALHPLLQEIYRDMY
Sequence of human RAR-related Orphan Receptor gamma (RORg), RORC (gene 6097) (P51449 whole entry, looked up, the tested form may be a part): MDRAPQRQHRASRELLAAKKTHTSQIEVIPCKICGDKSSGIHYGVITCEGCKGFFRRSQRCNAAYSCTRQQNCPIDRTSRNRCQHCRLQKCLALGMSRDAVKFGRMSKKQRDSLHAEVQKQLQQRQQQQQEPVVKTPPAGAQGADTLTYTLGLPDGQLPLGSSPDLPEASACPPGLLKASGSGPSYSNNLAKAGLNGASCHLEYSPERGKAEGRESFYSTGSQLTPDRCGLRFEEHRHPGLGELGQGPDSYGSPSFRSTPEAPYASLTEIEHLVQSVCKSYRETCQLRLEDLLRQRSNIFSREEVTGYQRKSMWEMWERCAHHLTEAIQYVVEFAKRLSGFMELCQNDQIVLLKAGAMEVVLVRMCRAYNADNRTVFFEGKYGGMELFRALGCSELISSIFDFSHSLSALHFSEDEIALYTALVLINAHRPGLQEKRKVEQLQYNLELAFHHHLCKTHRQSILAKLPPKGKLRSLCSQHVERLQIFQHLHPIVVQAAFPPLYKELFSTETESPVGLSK

On to `O=C(NC(=O)c1cc(F)c(F)cc1Cl)Nc1cc(F)ccc1N1CCC(C(=O)O)CC1`, for which the outcome in experiment [1], in experiment [2], in [3], in experiment [4], in [6] and in [7] was inactive. In addition, the result in experiment [8], in [9], in experiment [10] and in [11] was inactive. For the same molecule, the AC50 in experiment [5] is 0.954 µM (active).

Take `Clc1ccc(C(c2ccccc2Cl)C(Cl)(Cl)Cl)cc1` (centres undefined): the AC50 was 20.3 µM (active) in experiment [1]; 21.7 µM (active) in experiment [3]; 7.61 µM (active) in [4]; 3.39 µM (active) and 2.82 µM (active) and 3.97 µM (active) in experiment [6]; 9.7 µM (active) in experiment [9]; 20.4 µM (active) in [10]. The concentration at half-maximal activity (AC50) in experiment [11] is 21.5 µM (active). In addition, the outcome in [2], in experiment [12], in experiment [5], in experiment [6], in [13] and in [14] was inactive. Besides, in [8], the result was inactive.

`Cc1ccccc1O`: the outcome in experiment [1], in [2], in experiment [3], in [15], in [4] and in experiment [6] was inactive. In addition, the molecule was called inactive in experiment [13], in [8], in [9], in experiment [16], in experiment [10] and in experiment [11].

In the case of `CC(C)(c1ccccc1)c1ccc(O)cc1`, the AC50 in [1] was 35.3 µM (active); in experiment [3], 36.4 µM (active); in experiment [5], 18.3 µM (active); in experiment [6], 2.93 µM (active) [middle of 4 runs]; in experiment [18] it was 9.21 µM (active) [middle of 4 runs]; in experiment [19], 34.7 µM (active). In addition, the AC50 in experiment [8] was 32.2 µM (active); in [9], 20 µM (active); in [10], 35.6 µM (active); in experiment [11], 39.1 µM (active). Moreover, the outcome in experiment [2], in experiment [12], in [17], in [15], in experiment [5] and in experiment [13] was inactive. The outcome in experiment [14] was inactive.

Turning to `CCC(C)(c1ccc(O)cc1)c1ccc(O)cc1`, the outcome in experiment [1], in experiment [2], in [3], in [5], in experiment [7] and in experiment [13] was inactive. For the same molecule, the molecule was called inactive in [18], in [14], in experiment [8] and in experiment [11]. Besides, the AC50 in experiment [4] is 26.8 µM (active); in experiment [5], 46.1 µM (active); in experiment [6], 2.52 µM (active) [middle of 4 runs]; in experiment [18], 9.02 µM (active) and 17.8 µM (active) and 19.6 µM (active); in experiment [9], 10.7 µM (active); in experiment [10], 22.9 µM (active).

With `CCCCCCCCOC(=O)c1ccccc1C(=O)OCCCCCCCC`, the AC50 in [1] is 14 µM (active); in experiment [5], 38.4 µM (active). Further, the molecule was called inactive in [2], in experiment [3], in experiment [15], in [4], in [6] and in experiment [13]. Moreover, the molecule was classed as inactive in experiment [18], in experiment [8], in experiment [20], in experiment [9], in experiment [10] and in experiment [11].

Take `Nn1cnnc1`: the result in experiment [1], in [2], in experiment [3], in experiment [17], in experiment [4] and in experiment [5] was inactive. The result in experiment [14], in [8], in experiment [9], in experiment [16], in experiment [10] and in experiment [11] was inactive.

Consider `Cc1ccc(O)c(C)c1`, for which the outcome in experiment [1], in [2], in experiment [12], in [3], in [17] and in experiment [4] was inactive. The call in experiment [5], in [18], in [14], in experiment [8], in experiment [9] and in experiment [10] was inactive. Further, the outcome in [11] was inactive.
